From PubChem BioAssay AID463173 (ICCB-Longwood Screening Facility, Harvard Medical School, 2010)
Out of some 52,000 compounds screened, about 4,300 (8.3%) were called active. The list comes from a sample in which actives are over-represented; it also holds similar structures and randomly drawn compounds. Values without a mark were called inactive. Rule as the data show it: active = survival mostly below about 52% (no sharp cut-off); inactive = mostly above about 56%.

Tested on: DeltatarO mutant
Assay: S. aureus survival, RN4220 and DeltatarO strains – OD600, teichoic acid synthesis inhibitors, primary screen (AID 463173)
Settings: S. aureus RN4220 wild type/DeltatarO growth, OD600, 18 h, hits give low values, screened at 18.75 µg/mL (by protocol)

SMILES	survival
COc1cc(NS(=O)(=O)c2cc3c(cc2C)N(C)CCO3)cc(OC)c1OC	90%
Cc1cc(C)c(/C=C/c2onc(C)c2S(=O)(=O)N2CCC(C(=O)NCCc3ccccc3)CC2)c(C)c1	94%
O=C(c1ccc2c(c1)CCN2S(=O)(=O)c1ccc(Cl)cc1)N1CCN(c2ccccc2)CC1	58%
CCC(=O)Nc1nnc(S(=O)(=O)N(C)Cc2ccc(Cl)cc2)s1	94%
Fc1ccc(Cc2cn3cc(-c4ccccc4)nc3s2)cc1	51% (active)
COC(=O)c1sc2cccc(F)c2c1S(=O)(=O)Nc1ccc(N(C)C)cc1	66%
Cc1cc(C)cc(OCC(=O)N(Cc2ccc(C)o2)C2CCS(=O)(=O)C2)c1 (stereo not drawn)	89%
COc1ccc(-n2cc(C(=O)NCc3ccccc3)c3ccccc3c2=O)cc1	61%
CCCCCOc1ccc(NC(=O)Cc2csc(C)n2)cc1	44%
Cc1ccccc1Cn1c(C(=O)O)c(CNCc2cccc(F)c2)c2ccccc21	52% (active)
O=C(Cn1ccc2cc(S(=O)(=O)N3CCCCCC3)ccc21)NCc1ccccc1Cl	77%
COC(=O)c1ccc2c(=O)n(CCCCCC(=O)NCCc3ccccc3)c(=O)[nH]c2c1	79%
CC(C)CC(=O)Nc1nnc(S(=O)(=O)N2c3ccccc3CC2C)s1 (stereo not drawn)	75%
COc1ccc(C2CC(=O)c3cc(-c4nc(-c5ccc(Cl)cc5)cs4)c(=O)[nH]c3C2)cc1 (stereo not drawn)	167%
CSc1ccc(CCNC(=O)c2ccc3c(Cl)c4c(nc3c2)CCCC4)cc1	64%
CCCCNC(=O)c1ccc2c(c1)NC(=O)C(CS(=O)(=O)Cc1ccc(C)cc1)N2 (stereo not drawn)	87%
CCOC(=O)c1cc2c(=O)n3ccccc3nc2n(CC2CCCO2)c1=NC(=O)c1ccc(C(C)(C)C)cc1 (stereo not drawn)	59%
Cc1ccc(C)c(NC(=O)CSc2nc3ccccc3nc2N2CCOCC2)c1	85%
COc1ccccc1NC(=O)CSC1=Nc2ccccc2C2=NC(CC(=O)NCCc3ccccc3)C(=O)N12 (stereo not drawn)	85%
O=C(Nc1ccc(F)cc1)c1ccc(CN2CC(=O)N3CCCCC3C2=O)cc1 (stereo not drawn)	-4% (active)

SMILES	survival
CCCCN1C(C(=O)c2ccccc2)=C(OC(C)=O)c2ccccc2S1(=O)=O	-4% (active)
Cc1cc(N2CCN(C)CC2)nc2ccc(NC(=O)Nc3cccc(Cl)c3)cc12	70%
CC(C)Oc1ccc(C(=O)N2CC(=O)Nc3ccc(F)cc3C2c2ccc(F)cc2)cc1 (stereo not drawn)	53%
C=Cc1ccc(CSc2nc(-c3ccc(Cl)cc3)nc3c2Cc2c(CO)cnc(C)c2O3)cc1	70%
COc1cccc(C(=O)N(Cc2ccc(C)o2)C2CCS(=O)(=O)C2)c1 (stereo not drawn)	96%
CCc1nc2nc(C)c(NS(=O)(=O)c3ccc(F)c(C)c3)c(=O)n2[nH]1	123%
Cc1ccc(C)c(NC(=O)c2nc(S(=O)(=O)Cc3ccc(F)cc3)ncc2Cl)c1	99%
CCC(C)Cn1c(COc2ccc(OC)cc2)nc2ccccc21 (stereo not drawn)	-1% (active)
COc1ccc(CCNC(=O)c2c(C)oc3nc(C)nc(N4CCOCC4)c23)cc1OC	102%
CS(=O)(=O)N1CCc2cc(C(=O)N3CCN(c4ccccc4F)CC3)ccc21	45%
CCc1ccc(CNC(=O)c2cnc3sc(N4CCCCC4)nn3c2=O)cc1	99%
COc1ccc(CCNC(=O)CSc2cn(CCNC(=O)c3ccccc3F)c3ccccc23)cc1OC	137%
Cc1nc(-c2ccc(C)c(N3CCN(C(=O)Nc4ccc(Br)cc4)CC3)c2)no1	17% (active)
Cc1cc(N2CCN(C)CC2)nc2ccc(NC(=O)Nc3ccc(F)cc3F)cc12	73%
COc1ccc(Cl)cc1C(=O)Nc1ccc2nc(Nc3cccc(Cl)c3)cc(C)c2c1	93%
COc1ccc(N2CCN(CCCNC(=O)c3cc(Nc4ccccc4OC)nc4ccccc34)CC2)cc1	62%
COc1ccc(C2C(C(=O)Nc3ccccc3)=C(C)Nc3nc(SCC(=O)c4ccc(C)cc4)nn32)cc1 (stereo not drawn)	71%
O=C(O)c1c(-c2ccccc2)oc2ccc(OCc3ccc(Cl)c(Cl)c3)cc12	-1% (active)
O=c1cc(-c2ccccc2)n2c(SCc3cccc([N+](=O)[O-])c3)nnc2[nH]1	69%
Cc1cc(C)nc(NC(=O)C(c2ccccc2)c2ccccc2)n1	115%

SMILES	survival
CC(C)CCN(Cc1ccco1)C(=O)c1cc2c(s1)-c1ccccc1OC2	-4% (active)
COc1ccc2c(c1)cc1c(=O)n(CC(=O)NC(C)C)nc(C)n12	78%
COc1ccccc1NC(=O)C1=C(C)NC(=S)NC1C (stereo not drawn)	86%
COCCCNc1nc2c(c(=O)[nH]c(=O)n2C)n1CC(O)COc1ccc(Cl)cc1 (stereo not drawn)	66%
COc1ccccc1NC(=O)CN1C(=O)CSc2ccc(S(=O)(=O)N3CCCC3)cc21	99%
CCCCN(C)c1ncnc2c1cnn2-c1cccc(Cl)c1	101%
Cc1ccc(C)c(NC(=O)CN2CCN(C3CCCCC3)C(=O)C2=O)c1	94%
CCOC(=O)c1cccc(NC(=O)CCc2c(C)nc3cc(-c4ccc(Cl)cc4)nn3c2C)c1	35% (active)
COc1ccc(-c2nc(S(=O)(=O)c3ccccc3)c(N3CCCCC3)o2)cc1	74%
CCOc1ccc(N2CC(c3nc4ccccc4n3CCCCOc3ccc(OC)cc3)CC2=O)cc1 (stereo not drawn)	55%
CCn1c(C(=O)NCc2ccccc2Cl)cc2sc(Cl)cc21	63%
COc1ccc(-c2nc3ccccc3o2)cc1NC(=O)C(C)(C)Oc1ccc(Br)cc1	4% (active)
Cc1ccc(C(=O)N2CCN(c3ccccc3)CC2)cc1	87%
Cc1ccc(CCNC(=O)c2ccc(NC(=O)N3CC(C)Sc4ccccc43)cc2)cc1 (stereo not drawn)	73%
CCOc1ccc(C(=O)N2CCC(c3ccncc3)CC2)cc1	94%
CCOc1ccc(NC(=O)CSc2oc(-c3cccs3)nc2S(=O)(=O)c2ccc(Cl)cc2)cc1	63%
COc1ccccc1CNC(=O)CCn1c(=O)c2ccccc2n(CC(=O)Nc2ccc(C)cc2Cl)c1=O	77%
C=CCc1c(C)nc2nc(SCC(=O)Nc3cccc(Cl)c3)nn2c1C	102%
